Source: PubChem (National Center for Advancing Translational Sciences (NCATS))
Pol eta inh-1: qHTS for Inhibitors of Polymerase Eta; 390,000 tested, 1.2% active; Potency, µM (titrated, usually from 114 µM), most hits filed as inhibitors; recombinant Pol eta, fluorescent DNA replication assay; DNA polymerase eta (Homo sapiens), Q9Y253; AID 588591, 2011
Target sequence (Q9Y253 whole entry, looked up): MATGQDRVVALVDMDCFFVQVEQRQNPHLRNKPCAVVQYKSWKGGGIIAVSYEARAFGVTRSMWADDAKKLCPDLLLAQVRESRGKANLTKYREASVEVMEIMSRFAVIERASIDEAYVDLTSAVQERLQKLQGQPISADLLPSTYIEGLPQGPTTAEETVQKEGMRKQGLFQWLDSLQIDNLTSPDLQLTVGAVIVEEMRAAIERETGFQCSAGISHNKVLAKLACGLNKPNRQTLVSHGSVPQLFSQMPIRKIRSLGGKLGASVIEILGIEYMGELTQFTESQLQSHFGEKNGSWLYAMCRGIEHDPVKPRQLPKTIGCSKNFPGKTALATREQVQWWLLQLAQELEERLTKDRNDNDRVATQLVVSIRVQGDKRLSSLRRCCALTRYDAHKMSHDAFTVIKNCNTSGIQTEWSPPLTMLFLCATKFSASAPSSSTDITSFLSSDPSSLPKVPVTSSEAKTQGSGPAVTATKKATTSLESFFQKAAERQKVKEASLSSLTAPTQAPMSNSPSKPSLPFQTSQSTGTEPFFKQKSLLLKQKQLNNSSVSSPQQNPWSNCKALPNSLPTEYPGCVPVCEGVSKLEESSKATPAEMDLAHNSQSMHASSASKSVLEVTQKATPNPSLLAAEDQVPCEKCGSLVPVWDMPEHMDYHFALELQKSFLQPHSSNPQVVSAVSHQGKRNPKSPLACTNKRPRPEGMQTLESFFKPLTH
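Pol eta at 10 nM preincubated with compounds 15 min at room temperature; reaction started with fluorescent substrate (50 nM final) and read kinetically at 0 and 10 min.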
WRN inhibitor: qHTS for Inhibitors of WRN Helicase. 360,000 tested, 0.46% active. Potency, µM (series often up to 114 µM), hits mostly inhibitors. Bifunctional 3'-5' exonuclease/ATP-dependent helicase WRN (Homo sapiens), Q14191. WRN helicase unwinding, fluorescent forked duplex, kinetic; note: nearly all actives have a fitted effect of over 55% in size
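WRN at 20 nM final preincubated with compound 15 min at room temperature; reaction started with 100 nM fluorophore/quencher forked duplex oligonucleotide and 2 mM ATP final. Unwinding followed kinetically by red fluorescence (ex 525, em 598 nm).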
FEN1 inhibitor: qHTS Assay for the Inhibitors of Human Flap endonuclease 1 (FEN1); P39748; Recombinant FEN1 flap cleavage, fluorescence, 15 min; Potency, µM (top dose mostly 114 µM), most hits filed as inhibitors; 390,000 tested, 0.35% active; note: nearly all actives have a fitted effect of over 65% in size
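FEN1 at 10 nM preincubated with compounds 15 min at room temperature, then flap DNA substrate added at 50 nM final. Signal read at 0 and 15 min; concentration-response fitted with four-parameter Hill equation.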
Pol beta inh-1: qHTS Assay for Inhibitors of DNA Polymerase Beta. 340,000 tested, 1.3% active. P06746. Pol beta primer extension/strand displacement, fluorescence kinetic. Potency, µM (doses to about 114 µM), actives largely listed as inhibitors
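Human Pol beta at 10 nM; strand-displacement substrate 50 nM final. Compound exposure 15 min at room temperature before start, reaction 10 min at room temperature.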
Pol kappa inh-1: qHTS for Inhibitors of Polymerase Kappa | AID 588579, 2011 | Potency, µM (titrated, usually from 107 µM), hits mostly inhibitors | purified Pol kappa, fluorescent DNA synthesis assay, 10 min | 400,000 tested, 0.53% active
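Enzyme at 10 nM met test compounds for 15 min at room temperature. Substrate addition (50 nM final) began the reaction, which was monitored by fluorescence at 0 and 10 min.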
POLI inh: qHTS for Inhibitors of Polymerase Iota; Pol iota fluorescent replication assay, 10 min; Potency, µM (titrated, usually from 115 µM), most hits filed as inhibitors; 390,000 tested, 1% active
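Pol iota at 10 nM preincubated 15 min with compounds at room temperature; reaction started with fluorescent substrate, 50 nM final. Fluorescence read kinetically at 0 and 10 min; buffer-only wells as negative control.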
Pol beta inh-2: Inhibitors of DNA Polymerase Beta: Hit validation | shares compounds with Pol beta inh-1 | Pol beta primer extension/strand displacement, fluorescence kinetic | Potency, µM, actives largely listed as inhibitors | 250 tested, 87% active | AID 540280, 2011; calls by dose curve
Klenow inh: Inhibitors of DNA Polymerase Beta: Hit Validation in Klenow Fragment Assay; shares compounds with Pol beta inh-1; Klenow exo- polymerase counter-screen, fluorescent DNA substrate; activity change, negative = inhibition, % at 57.1 µM; 250 tested, under 10 active; AID 540300, 2011
HIV RT counter: Inhibitors of DNA Polymerase Beta: Hit Validation in HIV-RT Assay. AID 540301, 2011. activity % (negative = inhibition, positive = activation), % at 57.1 µM. shares compounds with Pol beta inh-1. HIV-1 RT polymerase activity, counter-screen. 250 tested, under 10 active
POLB valid: Inhibitors of DNA Polymerase Beta: Hit Validation in Radiolabeled Extension Assay; 110 tested, 91% active; inhibition, % at 10 µM; shares compounds with Pol beta inh-1; AID 540325, 2011; radiolabeled primer extension gel assay, phosphorimager;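 active = inhibition at 10 µM of 30% or more; inconclusive = no clear call, values can overlap the other calls; inactive = inhibition at 10 µM under 30%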
PGK validate: qHTS for inhibitors of Phosphogylcerate Kinase: Hit Validation Screen. TbPGK coupled GAPDH assay, Kinase-Glo luminescence. 500 tested, 79% active. shares compounds with Pol kappa inh-1. AID 686980, 2013. Potency, µM (doses to about 57.5 µM), actives largely listed as inhibitors; note: nearly all actives have a fitted effect of over 65% in size
Pol iota confirm: qHTS for Inhibitors of Polymerase Iota: Confirmatory Assay for Cherry-picked Compounds; Pol iota primer extension, TAMRA/BHQ fluorescence; Potency, µM, actives largely listed as inhibitors; 1,500 tested, 77% active; shares compounds with Pol kappa inh-1; AID 720496, 2013
Pol kappa inh-2: qHTS for Inhibitors of Polymerase Kappa: Confirmatory Assay for Cherry-picked Compounds. AID 720501, 2013. shares compounds with Pol eta inh-1. 920 tested, 76% active. purified Pol-kappa, fluorescent strand-displacement substrate. Potency, µM, usual class: inhibitors
Pol eta inh-2: qHTS for Inhibitors of Polymerase Eta: Confirmatory Assay for Cherry-picked Compounds; 2,600 tested, 64% active; Potency, µM, most hits filed as inhibitors; Pol eta primer extension, TAMRA/BHQ fluorescence, 10 min; shares compounds with Pol eta inh-1
Each line names hits and unclear results; the compound was inactive in the other large screens (follow-up assays come after a bar, where shown). A selection: hits, their analogues and other compounds. The true share with any hit is near 2.4%. Unless noted, calls come from the whole dose curve; as a rule, active = well fitted curve in the direction sought with a large enough effect; inconclusive = small, poorly fitted or top-dose-only effect, or another doubt; inactive = no such curve, though single readings can be large; an effect the other way counts as inactive or inconclusive.

N#CC1=C(N)N2C(=C(C#N)C1c1ccc(Br)cc1)Nc1ccccc12 (stereo not drawn)	Pol eta inh-1 56µM, Pol beta inh-1 13µM, POLI inh inconclusive | Pol beta inh-2 16 | Klenow inh inactive | HIV RT counter inactive | Pol iota confirm inconclusive
COc1ccc(N2CCN(C(=O)Cc3ccc(S(=O)(=O)N4CCOCC4)s3)CC2)cc1	Pol eta inh-1 20µM, WRN inhibitor inconclusive, Pol beta inh-1 13µM, Pol kappa inh-1 79µM, POLI inh 20µM | Pol beta inh-2 32 | Klenow inh inactive | HIV RT counter inactive | POLB valid 83 | Pol iota confirm 42 | Pol eta inh-2 48
N#C/C(=C\c1ccc(OCc2ccc(Br)cc2)cc1)C(=O)Nc1cccc(C(=O)O)c1	Pol eta inh-1 inconclusive, FEN1 inhibitor inconclusive, Pol beta inh-1 8.91µM | Pol beta inh-2 15.8 | Klenow inh inactive | HIV RT counter inactive | Pol iota confirm 67
CC1CC=CC2C1C(=O)N(Cc1ccccc1)C2c1ccc(-c2cc3ccccc3s2)cc1F (stereo not drawn)	none (no result: Pol eta inh-1, WRN inhibitor, Pol beta inh-1)
CCn1c(SCC(=O)c2ccc(O)c(O)c2)nnc1-c1ccccc1OC	Pol eta inh-1 1.41µM, WRN inhibitor 20µM, Pol beta inh-1 10µM, Pol kappa inh-1 20µM, POLI inh 10µM | Pol beta inh-2 8.91 | Klenow inh inactive | HIV RT counter inconclusive | PGK validate 7.3µM | Pol iota confirm inconclusive | Pol kappa inh-2 16.8 | Pol eta inh-2 30.1
CN(C)CCCOc1c2ccccc2n(Cc2ccccc2)[n+]1[O-]	none (no result: Pol eta inh-1, WRN inhibitor, FEN1 inhibitor, Pol beta inh-1, POLI inh)
Cc1ccc(CNC(=O)c2ccc(-n3cccc3)cc2)cc1	Pol eta inh-1 13µM, WRN inhibitor 40µM, FEN1 inhibitor inconclusive, Pol beta inh-1 6.3µM, Pol kappa inh-1 22µM, POLI inh 14µM | Pol beta inh-2 8.9 | Klenow inh inactive | HIV RT counter inactive | Pol iota confirm 19 | Pol kappa inh-2 19 | Pol eta inh-2 30
COc1ccc(-c2coc3cc(O)ccc3c2=O)c(OC)c1O	none (no result: Pol eta inh-1, WRN inhibitor, FEN1 inhibitor, Pol beta inh-1, POLI inh)
Nc1nc(SCc2ccc(Cl)cc2Cl)nc2nc3c(cc12)CCCC3	Pol eta inh-1 inconclusive, WRN inhibitor inconclusive, Pol beta inh-1 10µM, POLI inh 79µM | Pol beta inh-2 35 | Klenow inh inactive | HIV RT counter inactive | Pol iota confirm 34
CC1(C)C(=O)Nc2ccccc2N1C(=O)COC(=O)CCSc1ccccc1	none
CC[C@@H](C)C(N)C(=O)O (stereo partly drawn)	none (no result: Pol eta inh-1, WRN inhibitor, FEN1 inhibitor, Pol beta inh-1, POLI inh)
Cc1ccc(Cl)cc1NC(=O)c1ccc(NC(=O)N2CCSc3ncccc32)cc1	none (no result: WRN inhibitor)
CSc1nc(N(C)CCO)c2sc3nc(-c4ccco4)c4c(c3c2n1)CCC4	Pol eta inh-1 8.91µM, WRN inhibitor 22.4µM, FEN1 inhibitor 44.7µM, Pol beta inh-1 7.08µM, Pol kappa inh-1 inconclusive, POLI inh 1µM | Pol beta inh-2 inconclusive | Klenow inh inactive | HIV RT counter inactive | PGK validate inactive
Cn1c(SCC(=O)Nc2ccc3nc(SCC(=O)N4CCCC4)sc3c2)nnc1-c1ccccc1	Pol eta inh-1 14µM, WRN inhibitor inconclusive, Pol beta inh-1 7.1µM, Pol kappa inh-1 79µM, POLI inh inconclusive | Pol beta inh-2 13 | Klenow inh inactive | HIV RT counter inactive | Pol iota confirm 75
CCc1nn2c(=O)cc(COC(=O)C3CCCCC3)nc2s1	none (no result: WRN inhibitor)
CCCCCOc1ccc(C(=O)N(Cc2ccccc2)C2CCS(=O)(=O)C2)cc1 (stereo not drawn)	none (no result: WRN inhibitor)
Cc1ccc(SCC(=O)c2ccc(CC(=O)O)s2)cc1	Pol eta inh-1 50µM, WRN inhibitor inconclusive, Pol beta inh-1 11µM, Pol kappa inh-1 inconclusive, POLI inh inconclusive | Pol beta inh-2 32 | Klenow inh inactive | HIV RT counter inactive | Pol eta inh-2 76
Cc1cc(C)cc(-n2c(C)cc(C(=O)C(=O)Nc3nnc(C)s3)c2C)c1	none (no result: WRN inhibitor)
COc1ccc(CCNC(=O)c2cc3c(=O)n4ccccc4nc3n(C3CCCCC3)c2=N)cc1	none
